The inhibition is the change of the read-out against control, counted positive when it falls.

SMILES strings stand for the structures. Several values for one entry are separate records, joined by “and”; a condition that tells them apart may be missing. Identical values can stand only once. A number with no mark means an inactive call. For some assays here: Measured potencies and affinities stand elsewhere. Activity calls are given as the source filed them. Unless noted, no rule for the calls is given here.

Assay [1] is described as follows: antimalarial activity against Dd2 strain (AID 2302;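 active = growth inhibition above 50% at the single 2 µM test dose, taken to imply half-maximal potency below 2 µM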;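 also: 0% = DMSO untreated growth and 100% = chloroquine plus artemisinin killed control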). Particulars: P. falciparum Dd2 in RBCs, LDH growth readout, 72 h; at 2 µM; active compounds read high.
Assay [2] in a line: human hepatoma cell viability loss – ATP luminescence, cytotoxicity control for P. falciparum antimalarial project, primary screen (AID 2303;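 active = inhibition above 50%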;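 also: 0% = DMSO wells and 100% = digitonin-killed cells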). Particulars: HepG2 viability, 24-48 h, at 10 µM, active compounds read high.
Assay [3] deals with L-lactate dehydrogenase (Plasmodium falciparum (isolate CDC / Honduras)) (UniProt Q27743). As to the kind of experiment: PfLDH activity inhibition – cell lysate, 3D7 strain, counter-screen for P. falciparum growth inhibition project (AID 2304).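 Also: 0% = vehicle and 100% = reference inhibitor.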 Particulars: P. falciparum 3D7 crude extract, LDH APAD/NBT absorbance; at 2 µM; active compounds read high. In general terms: Counterscreens check selectivity or assay interference.
Sequence of L-lactate dehydrogenase (Plasmodium falciparum (isolate CDC / Honduras)) (Q27743 whole entry, looked up): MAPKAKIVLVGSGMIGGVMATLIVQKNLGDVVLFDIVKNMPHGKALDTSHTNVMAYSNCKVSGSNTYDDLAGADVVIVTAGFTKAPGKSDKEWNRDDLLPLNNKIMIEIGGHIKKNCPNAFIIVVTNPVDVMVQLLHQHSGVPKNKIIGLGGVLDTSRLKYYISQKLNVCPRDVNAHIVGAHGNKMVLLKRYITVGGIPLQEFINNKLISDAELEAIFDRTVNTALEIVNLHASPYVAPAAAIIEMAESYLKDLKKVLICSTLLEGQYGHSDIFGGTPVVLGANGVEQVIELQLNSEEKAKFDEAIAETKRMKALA

The nature of assay [4]: inhibition of 3D7 malaria parasite growth – strain 3D7 (AID 2306).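 Also: 0% = DMSO wells and 100% = chloroquine plus artemisinin control wells.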 The conditions noted are these: P. falciparum 3D7 erythrocytic growth, LDH absorbance, 72 h; at 2 µM; active compounds read high.
The target in assay [5] is Calcium-dependent protein kinase 1 (Plasmodium falciparum (isolate 3D7)) (UniProt P62344). As to the kind of experiment: PfCDPK1 kinase inhibitors, biochemical, TCAMS library (AID 1159585; cut-off not given, nearly all actives have IC50 up to about 0.98 µM;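 also: inhibitors leave more ATP so luminescence rises with inhibition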). The conditions noted are these: recombinant PfCDPK1, Kinase-Glo ATP depletion luminescence.
Sequence of Calcium-dependent protein kinase 1 (Plasmodium falciparum (isolate 3D7)) (P62344 whole entry, looked up): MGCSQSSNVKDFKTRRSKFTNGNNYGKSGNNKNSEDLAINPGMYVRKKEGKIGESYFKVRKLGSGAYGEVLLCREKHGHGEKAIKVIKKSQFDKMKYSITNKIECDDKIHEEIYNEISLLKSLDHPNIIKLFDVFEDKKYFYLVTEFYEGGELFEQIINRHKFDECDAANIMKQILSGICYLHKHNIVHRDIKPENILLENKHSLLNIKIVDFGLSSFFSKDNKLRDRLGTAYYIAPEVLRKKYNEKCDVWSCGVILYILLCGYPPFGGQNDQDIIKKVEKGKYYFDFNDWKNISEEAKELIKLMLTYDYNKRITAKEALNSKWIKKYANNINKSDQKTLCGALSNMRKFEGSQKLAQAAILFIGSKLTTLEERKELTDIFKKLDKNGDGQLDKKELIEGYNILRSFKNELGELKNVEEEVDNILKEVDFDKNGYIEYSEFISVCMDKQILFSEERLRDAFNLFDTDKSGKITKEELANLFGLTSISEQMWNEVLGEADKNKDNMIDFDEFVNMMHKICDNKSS
In assay [6] the target is Plasmodium falciparum protein kinase 6 (PK6, PF3D7_1337100) (UniProt Q8IDW1). As to the kind of experiment: PfPK6 kinase inhibitors, biochemical, TCAMS library (AID 1159586). Particulars: recombinant PfPK6, Kinase-Glo ATP depletion luminescence. Background: In Kinase-Glo more light means more ATP remaining.
Sequence of Plasmodium falciparum protein kinase 6 (PK6, PF3D7_1337100) (Q8IDW1 1-305): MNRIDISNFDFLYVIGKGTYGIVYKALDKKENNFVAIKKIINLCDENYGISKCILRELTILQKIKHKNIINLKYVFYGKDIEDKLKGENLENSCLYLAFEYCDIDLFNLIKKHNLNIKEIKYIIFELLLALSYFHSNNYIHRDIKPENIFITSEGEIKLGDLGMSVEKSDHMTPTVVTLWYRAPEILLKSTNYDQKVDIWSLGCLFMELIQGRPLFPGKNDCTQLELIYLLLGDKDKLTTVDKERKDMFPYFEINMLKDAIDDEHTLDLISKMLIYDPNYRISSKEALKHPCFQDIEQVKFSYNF
Assay [7] addresses Protein kinase 7 (PK7), Plasmodium falciparum 3D7 (PF3D7_0213400) (UniProt Q7YTF7). As to the kind of experiment: inhibition of Plasmodium PK7 catalytic activity – biochemical, TCAMS antimalarial set, Kinase-Glo luminescence (AID 1159587). The conditions noted are these: recombinant PfPK7, Kinase-Glo ATP depletion luminescence.
The target of assay [8] is Calcium-dependent protein kinase 4 (Plasmodium falciparum (isolate 3D7)) (UniProt Q8IBS5). As to the kind of experiment: PfCDPK4 kinase inhibitors, biochemical, TCAMS library (AID 1159588; cut-off not given, nearly all actives have IC50 up to about 0.91 µM). Particulars: recombinant PfCDPK4, Kinase-Glo ATP depletion luminescence.
Sequence of Calcium-dependent protein kinase 4 (Plasmodium falciparum (isolate 3D7)) (Q8IBS5 whole entry, looked up): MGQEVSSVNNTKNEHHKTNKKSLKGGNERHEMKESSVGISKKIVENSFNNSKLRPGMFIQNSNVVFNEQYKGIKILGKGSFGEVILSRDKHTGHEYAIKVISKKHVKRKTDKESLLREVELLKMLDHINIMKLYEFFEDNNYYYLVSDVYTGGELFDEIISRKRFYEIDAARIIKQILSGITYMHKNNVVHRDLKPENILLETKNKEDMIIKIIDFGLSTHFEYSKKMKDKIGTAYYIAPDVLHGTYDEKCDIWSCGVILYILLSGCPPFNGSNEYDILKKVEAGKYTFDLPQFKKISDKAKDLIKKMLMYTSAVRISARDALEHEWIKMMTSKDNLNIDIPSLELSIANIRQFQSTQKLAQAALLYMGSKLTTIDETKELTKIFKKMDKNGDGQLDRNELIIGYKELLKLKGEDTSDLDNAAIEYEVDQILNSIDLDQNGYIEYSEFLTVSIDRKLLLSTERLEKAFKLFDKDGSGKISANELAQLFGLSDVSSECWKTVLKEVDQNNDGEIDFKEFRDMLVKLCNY

Sequence of Protein kinase 7 (PK7), Plasmodium falciparum 3D7 (PF3D7_0213400) (Q7YTF7 1-343): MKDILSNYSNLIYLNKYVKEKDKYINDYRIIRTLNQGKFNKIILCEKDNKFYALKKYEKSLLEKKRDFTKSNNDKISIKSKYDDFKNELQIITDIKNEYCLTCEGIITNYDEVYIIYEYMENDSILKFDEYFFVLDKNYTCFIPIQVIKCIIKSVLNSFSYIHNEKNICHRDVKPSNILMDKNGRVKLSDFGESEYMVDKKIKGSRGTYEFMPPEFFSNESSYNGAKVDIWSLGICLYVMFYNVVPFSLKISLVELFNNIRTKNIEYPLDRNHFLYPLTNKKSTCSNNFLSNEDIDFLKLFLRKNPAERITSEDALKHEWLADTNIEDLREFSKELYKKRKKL

For the molecule `CCN1CC=C(c2c[nH]c3ccccc23)CC1`, the growth inhibition in assay [1] is 58% (active); in assay [4] it was 84% (active). In addition, the inhibition in assay [2] is 27%; in assay [3], -1%. Moreover, the result in assay [5], in assay [6], in assay [7] and in assay [8] was inactive.

As to `O=C(C=Cc1ccc(F)c(Br)c1)NC1CCC(CN2CCC(c3c[nH]c4ccccc34)CC2)CC1` (configuration not stated), the growth inhibition in assay [1] was 67% (active) and 50% (active); in assay [4] it was 103% (active) and 102% (active). Moreover, the inhibition in assay [2] is 39% and 28%; in assay [3], 2% and 5%. The result in assay [5], in assay [6], in assay [7] and in assay [8] was inactive.

Regarding `COc1cc(CC(C)NCC(O)c2cccc(C(F)(F)F)c2)ccc1OCc1ccccc1` (configuration not stated), the growth inhibition was 71% (active) in assay [1] and 93% (active) in assay [4]. The inhibition in assay [2] and in assay [3] was 2% in each case. Besides, the outcome in assay [5], in assay [6], in assay [7] and in assay [8] was inactive.

`O=C(/C=C/c1ccc(Cl)c(Cl)c1)NC1CCC(CN2CC[C@H](c3c[nH]c4ccccc34)[C@@H](O)C2)CC1` (some centres not stated): the growth inhibition in assay [1] was 87% (active); in assay [4] it was 101% (active). In addition, the inhibition in assay [2] was 30%; in assay [3] it was -7%. In addition, the outcome in assay [5], in assay [6], in assay [7] and in assay [8] was inactive.

Consider `Fc1ccc2[nH]cc(CCN3CCC(CNCc4ccccc4)CC3)c2c1`, for which the growth inhibition was 94% (active) in assay [1] and 100% (active) in assay [4]. The inhibition in assay [2] was 67% (active); in assay [3], 4%. The outcome in assay [5], in assay [6], in assay [7] and in assay [8] was inactive.

`Cc1ccc(CC(C)NCC(O)c2cccc(Br)c2)cc1` (configuration not stated): the growth inhibition is 97% (active) in assay [1] and 99% (active) in assay [4]. The inhibition was 7% in assay [2] and 3% in assay [3]. Further, the outcome in assay [5], in assay [6], in assay [7] and in assay [8] was inactive.

For the molecule `CC(C)CNCc1ccc(-c2cccc(CN(C(=O)Nc3ccccc3)C3CCN(Cc4ccccc4)CC3)c2)cc1`, the values for the growth inhibition in assay [1] and in assay [4] were 95% (active) and 101% (active), respectively. The figures for the inhibition in assay [2] and in assay [3] were 48% and 4%, respectively. Further, the outcome in assay [5], in assay [6], in assay [7] and in assay [8] was inactive.

Turning to `CCCCCCCn1c(=O)c(C(=O)Nc2c(C)cccc2C)c(O)c2ccccc21`, the growth inhibition in assay [1] is 42%; in assay [4], 90% (active). Also, the inhibition was 6% in assay [2] and -2% in assay [3]. The outcome in assay [5], in assay [6], in assay [7] and in assay [8] was inactive.

Regarding `CN(c1cc(NC(=O)c2ccc(F)cc2)ccn1)C1CCN(Cc2cccc(F)c2)CC1`, the figures for the growth inhibition in assay [1] and in assay [4] were 97% (active) and 100% (active), respectively. Besides, the inhibition was 13% in assay [2] and 5% in assay [3]. The outcome in assay [5], in assay [6], in assay [7] and in assay [8] was inactive.

In the case of `O=C1COc2ccccc2N1CCN1CCC(NCc2ccc(-c3cccs3)cc2)CC1`, the growth inhibition in assay [1] is 18%; in assay [4], 87% (active). Besides, the inhibition is 37% in assay [2] and -4% in assay [3]. Also, the outcome in assay [5], in assay [6], in assay [7] and in assay [8] was inactive.

In the case of `O=C(NC1CCC(CN2CCC(c3c[nH]c4ccccc34)CC2)CC1)c1cc(-c2ccccc2)c(C(F)(F)F)s1` (configuration not stated), the results for the growth inhibition in assay [1] and in assay [4] were 101% (active) and 100% (active), respectively. For the same molecule, the results for the inhibition in assay [2] and in assay [3] were 55% (active) and 2%, respectively. Moreover, the outcome in assay [5], in assay [6], in assay [7] and in assay [8] was inactive.

As to `Cc1[nH]c2ccccc2c1C1=CCN(CCCCCNC(=O)/C=C/c2ccc(Cl)c(Cl)c2)CC1`, the growth inhibition is 89% (active) in assay [1] and 97% (active) in assay [4]. In addition, the figures for the inhibition in assay [2] and in assay [3] were 28% and -1%, respectively. In addition, the outcome in assay [5], in assay [6], in assay [7] and in assay [8] was inactive.

Consider `O=C(/C=C/c1ccc(Cl)c(Cl)c1)NC1CCC(CN2CCC(c3c[nH]c4cc(O)ccc34)CC2)CC1` (configuration not stated), for which the figures for the growth inhibition in assay [1] and in assay [4] were 98% (active) and 100% (active), respectively. Further, the inhibition is 18% in assay [2] and -10% in assay [3]. In addition, the result in assay [5], in assay [6], in assay [7] and in assay [8] was inactive.

As for `CC(Cc1ccc(OCc2ccccc2)c(Cl)c1)NCC(O)c1cccc(C(F)(F)F)c1` (configuration not stated), the growth inhibition in assay [1] is 95% (active); in assay [4] it was 97% (active). Besides, the results for the inhibition in assay [2] and in assay [3] were -2% and -4%, respectively. Besides, the result in assay [5], in assay [6], in assay [7] and in assay [8] was inactive.

Regarding `O=C(Nc1cc(C(F)(F)F)cc(C(F)(F)F)c1)N1CCC(CN2CCC(c3c[nH]c4ccccc34)CC2)CC1`, the results for the growth inhibition in assay [1] and in assay [4] were 99% (active) and 100% (active), respectively. Further, the inhibition is 42% in assay [2] and -1% in assay [3]. For the same molecule, the outcome in assay [5], in assay [6], in assay [7] and in assay [8] was inactive.

Turning to `CCCCn1c(C)c(C(=O)OCC)c2cc(OC(C)=O)c(Br)cc21`, the figures for the growth inhibition in assay [1] and in assay [4] were 79% (active) and 98% (active), respectively. Besides, the inhibition in assay [2] is -8%; in assay [3] it was -1%. Further, the result in assay [5], in assay [6], in assay [7] and in assay [8] was inactive.

For the molecule `CC[C@H]1CN2CC[C@@H]1C[C@H]2[C@H](O)c1cc(N2CCC(C(N)=O)CC2)nc2ccc(OC)cc12`, the growth inhibition in assay [1] was 9%; in assay [4], 99% (active). The values for the inhibition in assay [2] and in assay [3] were 17% and -5%, respectively. Further, the result in assay [5], in assay [6], in assay [7] and in assay [8] was inactive.

In the case of `CCCCCCCCNCC(O)c1ccc(Cl)c(Cl)c1` (configuration not stated), the growth inhibition in assay [1] was 87% (active); in assay [4] it was 99% (active). Besides, the inhibition in assay [2] was -4%; in assay [3], -3%. Besides, the outcome in assay [5], in assay [6], in assay [7] and in assay [8] was inactive.

With `O=C(/C=C/c1cc(C(F)(F)F)ccc1F)NC1CCC(CN2CCC(c3c[nH]c4ccccc34)CC2)CC1` (configuration not stated), the growth inhibition in assay [1] was 66% (active); in assay [4], 101% (active). Also, the inhibition in assay [2] was 5%; in assay [3] it was -5%. Also, the result in assay [5], in assay [6], in assay [7] and in assay [8] was inactive.

For the origin of these results see PubChem BioAssay.
